Source: PubChem
HCMV antiviral = human cytomegalovirus inhibition | HFF cells, HCMV-luciferase reporter, 72 h; active compounds read low | activity change, negative = inhibition, % at 57.5 µM | 410,000 compounds, 4.5% hits | AID 1259415; in the data active = activity change below about -60%; inconclusive = no clear call, values can overlap the other calls; inactive = above about -39%
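After 16 h attachment at 37C, HFF cells received test compound and HCMV-luciferase (1 PFU/cell); reporter luminescence read 72 h later, data normalized against buffer-only and known inhibitor Salinomycin.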
Pf growth 48h = inhibits P. falciparum growth in the first generation, 48 h. 310,000 compounds, 5.9% hits. Potency, µM (titrated, usually from 28.7 µM), most hits filed as inhibitors. P. falciparum luciferase growth in erythrocytes, 48 h
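In quantitative HTS format, infected erythrocytes bearing luciferase-reporter parasites were treated for a single generation at 37 C. Luminescence after adding detection reagent served as the growth measure.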
Pf growth 96h = P. falciparum growth inhibition at 96 hour, primary screen for plastid delayed-death inhibitors; P. falciparum luciferase reporter growth, 96 h; Potency, µM (doses to about 28.7 µM), usual class: inhibitors; 320,000 compounds, 6.9% hits; AID 504834
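Erythrocytes infected with luciferase-expressing P. falciparum were dispensed at 2% hematocrit and 0.05% parasitemia (final), then incubated with compounds 96 hours at 37 C in 5% CO2. Luminescence after detection reagent addition reported growth.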
Giardia FBPA inh = Giardia lamblia aldolase inhibition; A8B2U2; purified Giardia FBPA; Potency, µM (doses to about 59.6 µM), actives largely listed as inhibitors; 290,000 compounds, 0.71% hits; AID 2451; also: nearly all actives have a fitted effect of over 55% in size
Target sequence (A8B2U2 whole entry, looked up): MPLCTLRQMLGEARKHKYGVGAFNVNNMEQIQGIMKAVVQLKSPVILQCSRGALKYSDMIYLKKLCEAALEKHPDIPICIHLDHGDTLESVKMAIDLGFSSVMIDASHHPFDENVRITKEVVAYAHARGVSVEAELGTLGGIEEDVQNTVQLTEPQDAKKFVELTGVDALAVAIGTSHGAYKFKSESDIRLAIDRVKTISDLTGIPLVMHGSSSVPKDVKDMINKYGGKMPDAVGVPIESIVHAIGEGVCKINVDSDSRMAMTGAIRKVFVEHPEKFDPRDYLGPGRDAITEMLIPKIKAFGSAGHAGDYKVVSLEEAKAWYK
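40 nM FBPA preincubated 10 min at RT with compound (up to 57.5 uM final), then substrate plus GAPDH/TPI/NAD/arsenate coupling and diaphorase/resazurin added. Fluorescence read after 20 min at RT, 525/598 nm.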
Sm TGR inh = S. mansoni TGR enzyme inhibition. purified TGR, DTNB reduction, TNB absorbance 405 nm. Potency, µM (titrated, usually from 114 µM), actives largely listed as inhibitors. 360,000 compounds, 3% hits; also: nearly all actives have a fitted effect of over 60% in size
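TGR 20 nM + NADPH 100 uM (dispensed conc.), cpd preinc 15 min RT; start with NADPH (500 uM addition) then DTNB (15 mM addition). Kinetic TNB absorbance, 405 nm filter. Four-parameter Hill fit across titration.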
Hits are given with their value. Shown are actives, neighbours in structure and some others; about 14% of the full set was active somewhere. Unless noted, calls follow the shape of the dose curve; as a rule, active = well fitted curve in the direction sought with a large enough effect; inconclusive = small, poorly fitted or top-dose-only effect, or another doubt; inactive = no such curve, though single readings can be large; an effect the other way counts as inactive or inconclusive.

Screening O=C(NCC(c1ccco1)N1CCN(c2ccccc2F)CC1)c1ccc2c(c1)OCO2 (stereo unspecified) returned HCMV antiviral inactive, Pf growth 48h inactive, Pf growth 96h inconclusive and Sm TGR inh inactive.
For Cc1cccc(N/N=C(\C=N\N)C(=O)c2ccc(Br)cc2)c1 the results were Pf growth 48h 12µM, Pf growth 96h inactive, Giardia FBPA inh inactive and Sm TGR inh inactive.
For c1ccc(CN2CCN(c3ncnc4c3[nH]c3ccccc34)CC2)cc1 the results were HCMV antiviral -105.6, Pf growth 48h 0.928µM, Pf growth 96h inactive, Giardia FBPA inh inactive and Sm TGR inh inactive.
`CCCC1Cc2nc(Cl)c(C#N)cc2CO1` (stereo unspecified) gave HCMV antiviral inactive, Pf growth 48h inactive, Pf growth 96h inactive, Giardia FBPA inh inactive and Sm TGR inh 40µM.
`Cc1occc1-c1nnc(SCC(=O)N2CCN(c3ccccc3)CC2)n1C` gave HCMV antiviral inactive, Pf growth 48h inactive, Pf growth 96h inconclusive, Giardia FBPA inh inactive and Sm TGR inh inactive.
Screening O=C(NN=Cc1ccc(OC(F)F)cc1)c1ccc(NS(=O)(=O)c2cccs2)cc1 returned HCMV antiviral inactive.
Cc1ccc(OCCCCNC2CCCC(C)C2C)c(C)c1 (stereo unspecified) was read as HCMV antiviral inactive, Pf growth 48h inconclusive, Pf growth 96h inconclusive, Giardia FBPA inh inconclusive and Sm TGR inh inactive.
CCOc1ccccc1NC(=O)C1CCN(S(=O)(=O)c2ccc(OC)c(OC)c2)CC1 was read as HCMV antiviral inconclusive, Pf growth 48h inactive, Pf growth 96h 6.57µM, Giardia FBPA inh inactive and Sm TGR inh inactive.
`O=C(COC(=O)CSc1ccc(F)cc1)NC1CCCCCC1` gave HCMV antiviral inactive, Pf growth 48h inactive, Pf growth 96h inactive and Sm TGR inh inactive.
For Cc1ccc(C)c(S(=O)(=O)N2CCCOC2CNC(=O)C(=O)NCc2ccc3c(c2)OCO3)c1 (stereo unspecified) the results were HCMV antiviral inactive, Pf growth 48h inactive, Pf growth 96h inconclusive and Sm TGR inh inactive.
For CCOc1cc(/C=N/Nc2cc(C)nc(-n3nc(C)cc3C)n2)ccc1O the results were HCMV antiviral -78, Pf growth 48h 0.37µM, Pf growth 96h 1.7µM, Giardia FBPA inh inactive and Sm TGR inh inactive.
For C=CCN1C(=O)/C(=C2/Sc3ccc(OC)cc3N2C)SC1=Nc1cccc(O)c1 the results were HCMV antiviral inconclusive, Pf growth 48h inactive, Pf growth 96h inactive, Giardia FBPA inh inactive and Sm TGR inh inactive.
For CCN1CCN(C(=O)C2COc3ccccc3O2)CC1 (stereo unspecified) the results were HCMV antiviral inactive, Pf growth 48h inactive, Pf growth 96h inactive and Sm TGR inh 22µM.
Screening O=C(c1cccc(F)c1)N1CCN(C(=O)C2CC2)CC1 returned HCMV antiviral inactive, Pf growth 48h inactive, Pf growth 96h 0.329µM, Giardia FBPA inh inactive and Sm TGR inh inactive.
O=C1C=C(c2ccc(OC(F)(F)F)cc2)C[C@@H](c2ccc(Cl)cc2)C1 was read as HCMV antiviral inactive, Pf growth 48h inconclusive, Pf growth 96h inactive and Sm TGR inh inactive.
For CCOC(=O)C1=CC[C@@H](c2ccccc2)N(S(=O)(=O)c2ccc(C)cc2)[C@H]1C#N the results were HCMV antiviral inactive.
`Cc1ccc(-n2nc3c(N4CCC(C(=O)NCc5ccc(C)o5)CC4)nnc(C)c3c2C)cc1` gave HCMV antiviral -67.4, Pf growth 48h inconclusive, Pf growth 96h 10.4µM, Giardia FBPA inh inactive and Sm TGR inh inactive.
`CC(=O)N1CCN(S(=O)(=O)c2cccc(C(=O)N(C)Cc3ccc(C)o3)c2)CC1` gave HCMV antiviral inactive, Pf growth 48h inconclusive, Pf growth 96h inactive and Sm TGR inh 39.8µM.
CCc1nc2ccc(C(=O)NCc3ccc4c(c3)OCO4)cn2c1N(C)C(=O)Cc1ccccc1 was read as HCMV antiviral inactive.
Screening COc1ccccc1C(=O)Nc1ccc2oc(-c3cccc4c(Br)cccc34)nc2c1 returned HCMV antiviral inactive and Sm TGR inh inactive.
For N#C/C(=C\c1cc(Cl)c(OCc2ccc(Cl)cc2)c(Cl)c1)C(N)=O the results were Pf growth 48h inactive, Pf growth 96h inactive, Giardia FBPA inh inactive and Sm TGR inh inactive.
For CC1(C)Cc2c(sc(NC(=O)C(=O)N3CCOCC3)c2C(N)=O)CO1 the results were HCMV antiviral inactive, Pf growth 48h inactive, Pf growth 96h inconclusive and Sm TGR inh inactive.
C#CCNC(=O)C1=C[C@H](c2ccc(C(F)(F)F)cc2)C[C@H](OCCCCO)O1 was read as HCMV antiviral inactive, Pf growth 48h inconclusive, Pf growth 96h inconclusive, Giardia FBPA inh inconclusive and Sm TGR inh 12.6µM.
For c1ccc(-c2nc(NCCCn3ccnc3)c3oc4ccccc4c3n2)cc1 the results were HCMV antiviral inactive, Pf growth 48h 3.29µM, Pf growth 96h 2.33µM and Sm TGR inh inactive.
Screening COc1ccccc1C(OC(=O)c1ccco1)C(=O)NC(C)(C)C (stereo unspecified) returned HCMV antiviral -81.7, Pf growth 48h inactive, Giardia FBPA inh inactive and Sm TGR inh inactive.
Screening O=C(N/N=C/c1ccc([N+](=O)[O-])o1)c1cc(-c2ccc(-c3ccccc3)cc2)nc2ccccc12 returned HCMV antiviral -99, Pf growth 48h inconclusive, Pf growth 96h inconclusive, Giardia FBPA inh inactive and Sm TGR inh inconclusive.
`Cc1cc(NS(C)(=O)=O)c(=O)n(Cc2cccc(F)c2)c1` gave HCMV antiviral inactive, Pf growth 48h inactive, Pf growth 96h 2.62µM, Giardia FBPA inh inconclusive and Sm TGR inh inactive.
Screening COc1ccc(-c2noc(CN(C)C(=O)CCCN3C(=O)[C@H]4CC=CC[C@H]4C3=O)n2)cc1 returned HCMV antiviral inactive.
Nc1c(-c2nc(-c3ccncc3)no2)nnn1CC(=O)Nc1ccccc1 was read as HCMV antiviral inconclusive and Sm TGR inh inactive.
Screening O=C(NCCO)C(=O)NCC(c1ccc2c(c1)OCO2)N1CCOCC1 (stereo unspecified) returned HCMV antiviral inactive and Sm TGR inh inactive.
CC1CCC(NC(=O)CSc2nncs2)CC1 (stereo unspecified) was read as HCMV antiviral inactive, Pf growth 48h inconclusive, Pf growth 96h inactive and Sm TGR inh inactive.
